Records with an inconclusive call do not appear. Entries that show only a call come without a potency. A number with no mark means an inactive call. The source made the active and inactive calls. Calls follow the shape of the dose curve; as a rule, active = well fitted curve in the direction sought with a large enough effect; inconclusive = small, poorly fitted or top-dose-only effect, or another doubt; inactive = no such curve, though single readings can be large; an effect the other way counts as inactive or inconclusive.
Key:
[1] = P-glycoprotein substrates identified in KB-3-1 adenocarcinoma cell line, qHTS therapeutic library screen (AID 1346986); also: nearly all actives have a fitted effect of over 60% in size
Procedure, shortened: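 KB-3-1 parental and colchicine-selected P-gp-overexpressing KB-8-5-11 cells (colchicine omitted during assay), 500 cells/well, dosed in dose-response for 72 h at 37 °C; CellTiter-Glo luminescence. Cytotoxic: curve class -1.1 to -2.4, max response >50%, AC50 < 10 uM.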

[2] = P-glycoprotein substrates identified in KB-8-5-11 adenocarcinoma cell line, qHTS therapeutic library screen (AID 1346987); also: nearly all actives have a fitted effect of over 65% in size; as to activity change, negative = cytotoxicity: series mostly up to about 44 µM
Procedure, shortened: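 Steps: plate 500 KB-8-5-11 cells/well in DMEM + 10% FCS (colchicine removed); pin compounds in dose-response; incubate 72 h, 37 degree C, 5% CO2; add CellTiter-Glo, 5 min; read luminescence.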

COC(=O)C(CC1(O)c2ccccc2N2C(=O)C(CC(C)C)NC21)n1cnc2ccccc2c1=O (centres undefined)
Potency [1]: inactive
Potency [2]: inactive

CC(C)=CCC[C@@](C)(O)[C@H]1CC[C@]2(C)[C@@H]1[C@H](O)CC1[C@@]3(C)CC[C@H](O[C@@H]4O[C@H](CO)[C@@H](O)[C@H](O)[C@H]4O[C@@H]4O[C@H](CO)[C@@H](O)[C@H](O)[C@H]4O)C(C)(C)[C@@H]3CC[C@]12C (some centres undefined)
Potency [1]: inactive
Potency [2]: inactive

CC1(C)CC[C@]2(C(=O)O[C@@H]3O[C@H](CO)[C@@H](O)[C@H](O)[C@H]3O)CC[C@]3(C)C(=CCC4[C@@]5(C)CC[C@H](OC6OC(C(=O)O)C(OC7OC(CO)C(O)C(O)C7O)C(O)C6O)C(C)(C)C5CC[C@]43C)C2C1 (some centres undefined)
outcome [1]: inactive [at 9.29 µM]
activity change, negative = cytotoxicity [2]: 9.04% [at 9.29 µM]

COc1ccnc2[nH]cc(C(=O)C(=O)N3CCN(C(=O)c4ccccc4)CC3C)c12 (centres undefined)
Potency [1]: inactive
Potency [2]: inactive

COC(=O)C1=COC(O[C@@H]2O[C@H](CO)[C@@H](O)[C@H](O)[C@H]2O)[C@@H]2[C@@](C)(O)[C@@H](OC(=O)/C=C/c3ccccc3)C[C@]12O (some centres undefined)
Potency [1]: inactive
Potency [2]: inactive

CC(C)(O)C(O)C(=O)OCc1ccc(O[C@@H]2O[C@H](CO)[C@@H](O)[C@H](O)[C@H]2O)cc1 (some centres undefined)
Potency [1]: inactive
Potency [2]: inactive

COc1cc2nc(=NC(=O)c3cccnc3)n3c(c2cc1OC)NCC3
Potency [1]: inactive
Potency [2]: inactive

COc1cc2c(cc1O)CC(O)(CO)C(CO)C2c1ccc(OC2OC(CO)C(O)C(O)C2O)c(OC)c1 (centres undefined)
Potency [1]: inactive
Potency [2]: inactive

CC(=O)NC(Cc1c[nH]c2ccccc(=O)c12)C(=O)O (centres undefined)
Potency [1]: inactive
Potency [2]: inactive

CC1CC(=O)C2=C(O1)OC1(C)CCC3C(C)(C)C4OC4C(=O)C3(C)C1C2 (centres undefined)
Potency [1]: inactive
Potency [2]: inactive

CCc1cccc2c3c([nH]c12)[C@@](CC)(CC(=O)O)OCC3
Potency [1]: inactive
Potency [2]: inactive

C/C(=C\CCC1(C)C2CC3C(C2)C31C)C(=O)O (centres undefined)
Potency [1]: inactive
Potency [2]: inactive

C=C1CCC2[C@](C)(CCC[C@]2(C)C(=O)O)[C@H]1CC/C(C)=C/C(=O)OC (some centres undefined)
Potency [1]: inactive
Potency [2]: inactive

Cc1occc(=O)c1O[C@@H]1O[C@H](CO)[C@@H](O)[C@H](O)[C@H]1O
Potency [1]: inactive
Potency [2]: inactive

CC(=O)O[C@H]1C[C@@H](O)C(C)(C)C2C[C@@H](OC(C)=O)[C@@]3(C)C4=CCC(C(CO)CC(O)C5OC5(C)C)[C@]4(C)CCC3[C@]21C (some centres undefined)
Potency [1]: inactive
Potency [2]: inactive

Cc1cn(C[C@H](N)C(=O)O)c(=O)n(Cc2ccsc2C(=O)O)c1=O
Potency [1]: inactive
Potency [2]: inactive

Cc1ccc(C)c(S(=O)(=O)n2cnc3ccccc32)c1
Potency [1]: inactive
Potency [2]: inactive

C=C1C[C@H](O)[C@@H](O)[C@@]2(C)C1[C@@H](O)[C@H]1OC(=O)C3[C@@H](C)[C@@H](O)[C@H](O)C2[C@]31C (some centres undefined)
Potency [1]: inactive
Potency [2]: inactive

CC(=O)OC1C(CO)OC(O[C@H]2[C@H](OC(=O)[C@]34CCC(C)(C)C[C@H]3C3=CCC5[C@@]6(C)CC[C@H](O[C@@H]7O[C@H](C(=O)O)[C@@H](O)[C@H](O[C@@H]8OC[C@@H](O)[C@H](O)[C@H]8O)[C@H]7O[C@@H]7O[C@H](CO)[C@H](O)[C@H](O)[C@H]7O)[C@@](C)(C=O)C6CC[C@@]5(C)[C@]3(C)C[C@H]4O)O[C@H](C)[C@H](OC3OC(C)C(OC4OCC(O)C(O)C4O)C(O)C3O)[C@@H]2O)C(O)C1O (some centres undefined)
outcome [1]: inactive [at 9.29 µM]
activity change, negative = cytotoxicity [2]: 1.85% [at 9.29 µM]

CC1(C)OC(=O)C=C[C@@]2(C)C1CC(=O)[C@]1(C)C2CC[C@@]2(C)[C@H](c3ccoc3)OC(=O)[C@H]3O[C@]321 (some centres undefined)
Potency [1]: inactive
Potency [2]: inactive

COc1cc(O[C@@H]2O[C@H](CO[C@H]3OC[C@](O)(CO)[C@H]3O)[C@@H](O)[C@H](O)[C@H]2O)cc(OC)c1O
Potency [1]: inactive
Potency [2]: inactive

C=C1CC23CC(=O)C4C(CO)(CO)CCCC4(C)C2CCC1C3 (centres undefined)
Potency [1]: inactive
Potency [2]: inactive

CC1(C)OC(=O)CC(O)C2(C)C1CC(=O)C1(C)C2C(O)CC2(C)C(c3ccoc3)OC(=O)C3OC321 (centres undefined)
Potency [1]: inactive
Potency [2]: inactive

COC(=O)C(CC1CCCC1)c1ccc(S(C)(=O)=O)cc1 (centres undefined)
Potency [1]: inactive
Potency [2]: inactive

O=C(Nc1ccn(Cc2c(F)cccc2C(F)(F)F)n1)c1c(F)cccc1F
outcome [1]: inactive [at 9.29 µM]
activity change, negative = cytotoxicity [2]: 7.74% [at 9.29 µM]

CC(C)=CCC(O)[C@](C)(O)C1[C@H](O)C[C@@]2(C)C3CC=C4C(C[C@H](O)[C@@H](O[C@@H]5O[C@H](CO)[C@@H](O)[C@H](O)[C@H]5O)C4(C)C)[C@]3(C)C(=O)C[C@]12C (some centres undefined)
Potency [1]: inactive
Potency [2]: inactive

CC1(C)CC[C@]2(C(=O)O[C@@H]3O[C@H](CO[C@@H]4O[C@H](CO[C@@H]5O[C@H](CO)[C@H](O)[C@H](O)[C@H]5O)[C@@H](O)[C@H](O)[C@H]4O)[C@@H](O)[C@H](O[C@@H]4O[C@H](CO)[C@@H](O)[C@H](O)[C@H]4O)[C@H]3O)[C@H](O)C[C@]3(C)C(=CCC4[C@@]5(C)CC[C@H](O[C@@H]6OC[C@@H](O)[C@H](O)[C@H]6O)[C@@](C)(C(=O)O)C5CC[C@]43C)[C@@H]2C1 (some centres undefined)
outcome [1]: inactive [at 9.29 µM]
outcome [2]: inactive [at 9.29 µM]
